High-throughput results: PubChem BioAssay, several laboratories
A selection: hits, their analogues and other compounds. The true share with any hit is near 1.3%.
RTF Ca sens inh – cardiac RTF calcium desensitization; AID 493244; IANBD-labeled cardiac RTF, Ca2+ fluorescence; 340,000 tested, 0.12% active; P19429+P45379; inhibition, % at 7.15 µM;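 active = inhibition above the mean inhibition of all tested compounds plus 3 SD, cut at about 17% in these data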;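 note: assay run at fixed EC70 calcium of 1.6 mM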
Keap1-Nrf2 PPI – disrupts human Keap1 binding to Nrf2 peptide | Q14145 | Keap1 Kelch-Nrf2 peptide fluorescence polarization, 1536-well | inhibition, % at 9.4 µM | 340,000 tested, 0.15% active | AID 504523; in the data active = inhibition above about 12%;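 note: human Keap1 Kelch domain with fluorescein labeled Nrf2 9mer peptide probe; 0% = neutral control wells and 100% = peptide positive control; higher means more block of Keap1 binding to Nrf2 peptide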
E coli Lon inh – E. coli protease La inhibition. 360,000 tested, 0.42% active. purified E. coli Lon protease, fluorescence polarization. inhibition, % at 7.94 µM. P0A9M0. AID 602123; in the data active = inhibition above about 13%, passing the limit was not always enough;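 note: 0% = enzyme with probe and DMSO and 100% = no enzyme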
Target sequence (P0A9M0 whole entry, looked up): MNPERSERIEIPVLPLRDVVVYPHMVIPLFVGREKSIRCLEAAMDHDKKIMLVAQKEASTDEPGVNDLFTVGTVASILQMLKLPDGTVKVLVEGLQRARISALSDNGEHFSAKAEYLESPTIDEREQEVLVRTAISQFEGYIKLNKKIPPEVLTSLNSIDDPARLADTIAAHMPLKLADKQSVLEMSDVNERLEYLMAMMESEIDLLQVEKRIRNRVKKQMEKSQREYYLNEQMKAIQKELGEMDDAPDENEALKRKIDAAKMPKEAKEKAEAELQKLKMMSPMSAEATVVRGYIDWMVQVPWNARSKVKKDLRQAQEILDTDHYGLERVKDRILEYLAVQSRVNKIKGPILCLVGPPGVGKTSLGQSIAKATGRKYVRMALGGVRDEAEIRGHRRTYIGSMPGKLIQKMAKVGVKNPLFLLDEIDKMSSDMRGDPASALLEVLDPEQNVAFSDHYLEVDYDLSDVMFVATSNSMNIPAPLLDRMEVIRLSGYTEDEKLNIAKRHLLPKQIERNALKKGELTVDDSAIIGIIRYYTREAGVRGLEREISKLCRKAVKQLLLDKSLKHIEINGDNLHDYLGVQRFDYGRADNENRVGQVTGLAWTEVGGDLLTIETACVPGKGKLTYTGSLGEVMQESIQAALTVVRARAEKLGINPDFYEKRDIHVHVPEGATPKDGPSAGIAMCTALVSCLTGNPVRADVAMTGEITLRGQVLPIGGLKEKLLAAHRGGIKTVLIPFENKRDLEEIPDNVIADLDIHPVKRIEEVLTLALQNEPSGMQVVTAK
cardiac RTF act – cardiac RTF calcium sensitization; 340,000 tested, 0.24% active; P19429+P45379; IANBD-labeled TnC RTF fluorescence at EC20 calcium; 0% EC20 calcium, 100% full calcium; activation, % at 7.2 µM; AID 493008;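 active = activation above the mean over all tested compounds plus 3 SD, cut at about 30% in these data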;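 note: rise in fluorescence read as greater calcium sensitivity of cardiac thin filaments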
LANA-H2B inh – blocks KSHV LANA binding to histone H2A/H2B. inhibition, % (concentration not given with the values). AID 2629. cell-free LANA-H2A/H2B peptide, fluorescence polarization. Q9QR71. 320,000 tested, 0.6% active; in the data active = inhibition mostly above about 10%, no sharp cut-off; inactive = mostly below about 6.7%
LANA DNA inh – blocks KSHV LANA C-terminal domain binding to DNA. MBP-C-LANA/FAM-LBS DNA binding, fluorescence polarization. inhibition, % at 9 µM. 340,000 tested, 0.078% active. AID 504423;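 active = highest replicate inhibition at or above 60% at 9 µM, even if other replicates fall short; inactive = all replicates below 60% inhibition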;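 note: 0% = neutral control wells and 100% = 4 µM acridine orange control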
* marks the source's active call; other numbers are inactive results; · = no result shown; + = active, no number.

SMILES	RTF Ca sens inh	Keap1-Nrf2 PPI	E coli Lon inh	cardiac RTF act	LANA-H2B inh	LANA DNA inh
O=C(O)CCc1ccc(-c2ccc(F)cc2)n1CC1CCCO1 (stereo unspecified)	-2.6	-2.9	-2.0	-0.2	37.5*	2.1
COc1ccccc1N1CCN(C(=O)c2ccco2)CC1	-2.6	-1.9	0.9	3.6	16.5*	0.6
Cc1ccc(-c2cc(N)nc(-c3ccccc3)c2)cc1	-2.6	-1.0	1.3	-4.0	31.3*	0.1
NC(=O)c1cc(S(=O)(=O)N2CCCC2)ccc1OCCOc1ccccc1F	-6.6	-0.4	-5.6	10.0	·	0.2
COc1cc([N+](=O)[O-])c(OC)cc1SCc1n[nH]c(=S)n1-c1ccc(F)cc1	-0.2	-2.3	1.5	0.5	-0.3	-0.4
Cc1ccc(NC(=O)C2CC(=O)n3c(nc4ccccc43)N2)cc1C (stereo unspecified)	-6.2	-2.2	0.8	-1.9	16.5*	0.4
Cc1ccc(C(C)C)c(OCC(=O)Nc2ccc(N3CCN(S(C)(=O)=O)CC3)cc2)c1	-3.1	-6.5	0.5	-1.0	50.0*	2.1
O=C(O)[C@H](Cc1ccccc1)NC(=O)N1CCC(Cc2ccccc2)CC1	-3.8	-2.2	12.9	3.8	17.9*	0.5
Cc1ccc(C(=O)NC(=C(Cl)Cl)S(=O)(=O)c2ccccc2)cc1	-2.2	-6.1	2.5	-3.3	14.3*	1.9
CCOC(=O)/C(C#N)=C/C=C1/C=CC=CN1C	-4.0	-3.1	-12.0	2.2	0.7	-1.2
O=C(NCC1CCCO1)C1CCN(C2CCN(C3CCCCCC3)CC2)CC1 (stereo unspecified)	-10.6	-3.5	5.0	-2.1	6.7	2.1
CC(C)C(=O)NC(c1ccc(N(C)C)cc1)c1c(O)ccc2ccccc12 (stereo unspecified)	-22.6	-3.9	-8.4	4.6	26.5*	-1.7
Cc1cc(S(=O)(=O)N2CCCCC2)ccc1OCC(=O)N1CCOCC1	-10.7	-4.0	10.2	-2.1	0.2	3.3
COc1cc(CN2CCC(Cc3ccccc3)CC2)cc([N+](=O)[O-])c1O	-5.7	-2.7	-1.9	-5.2	19.8*	-0.1
CCCc1cc(C(=O)NC2CCCN(Cc3ccccc3F)C2)no1 (stereo unspecified)	-4.2	-1.9	-2.9	2.1	3.9	0.1
N=c1sccn1CC(=O)Nc1cccc2ccccc12	-8.6	-1.5	-1.3	1.7	-3.1	2.0
NC(=O)c1ccc(NC(=O)COC(=O)c2ccc(Cl)nc2)cc1	-6.4	-3.7	-7.8	3.6	12.0*	-0.1
CC1CCN(C(=O)N[C@@H](Cc2ccccc2)C(=O)O)CC1	-0.3	0.4	-9.4	-5.4	0.1	0.8
CC1=C(C(N)=O)C(c2ccccc2F)n2nc(CCCO)nc2N1 (stereo unspecified)	-7.1	-5.5	8.5	4.0	-1.3	-1.5
Cc1ccc(S(=O)(=O)/N=C2/NC(=O)/C(=C\c3cc(Br)cc(Br)c3O)S2)cc1	-91.7	-73.6	-87.9	63.3*	-6.8	-16.2
COc1ccccc1/C=C/C=NC1C(=O)N(c2ccccc2)[N+](C)=C1C (stereo unspecified)	-3.0	-7.4	3.3	0.1	-1.1	13.5
O=C(N/C(=C\c1ccc([N+](=O)[O-])cc1)C(=O)N1CCCCC1)c1ccccc1	9.1	-0.1	-11.8	2.7	12.7*	0.7
COc1cccc(C(=O)N/N=C/c2ccc(OC3CSC3)cc2)c1	1.9	-3.0	-13.5	3.6	46.1*	-0.2
COc1ccc(/C=C/C(=O)Nc2cc(S(=O)(=O)N3CCOCC3)ccc2C)cc1OC	13.6	-3.2	-0.1	4.0	+	-0.2
COc1ccc(S(=O)(=O)NNC(=O)C(=O)NNc2ccccn2)cc1	-7.9	-4.1	3.2	1.1	2.5	-2.0
SMILES	RTF Ca sens inh	Keap1-Nrf2 PPI	E coli Lon inh	cardiac RTF act	LANA-H2B inh	LANA DNA inh
CCC(=O)N(C)C[C@H]1Oc2cc(-c3cccnc3)ccc2S(=O)(=O)N([C@H](C)CO)C[C@H]1C	·	·	-2.7	·	·	·
CCCCN(C(=O)COC(=O)c1nc2nc(C)cc(C)n2n1)C1CCS(=O)(=O)C1 (stereo unspecified)	5.3	2.3	9.8	-3.2	·	1.6
O=S(=O)(Nc1ncccn1)c1ccc(NC(=S)Nc2ccccc2Cl)cc1	2.8	-2.2	-0.5	-2.8	0.7	0.6
O=C(Cn1ccc2cc(S(=O)(=O)N3CCCC3)ccc21)NCCc1ccccc1	6.5	2.4	-0.1	-2.3	11.6*	0.6
Cc1ccc(NC(=O)CCCOc2ccccc2)cc1S(=O)(=O)N1CCOCC1	-3.2	-4.5	6.5	-7.6	20.0*	-1.2
Cc1cc(C)cc(NC(=O)CCCN2C(=O)C(c3ccccc3)Oc3cccnc32)c1 (stereo unspecified)	3.1	-2.9	-4.1	-6.3	13.6*	-0.3
Cc1cc(=O)nc2c3ccccc3n(CC(=O)NCCC3=CCCCC3)n12	-11.4	-1.6	-2.6	-2.1	-0.3	1.0
CCOC(=O)[C@@H]1[C@H]2COc3ccccc3[C@H]2N2C(=O)N(c3cccc(Cl)c3)C(=O)[C@]12C	-6.7	-0.8	-3.2	-1.7	4.9	-0.3
COc1ccc(CCn2nnnc2C(c2ccc(Cl)cc2)N2CCN(C)CC2)cc1OC (stereo unspecified)	-2.9	-4.6	-0.8	-2.4	3.1	-2.0
Cc1cc(C)c(NC(=O)CNC(=O)c2ccc3c(=O)n4c(nc3c2)CCC4)c(C)c1	-6.0	-6.1	-8.0	-3.6	4.8	-1.6
CN(C)c1ccc(-c2csc(C(O)(c3ccccc3)C(F)(F)F)n2)cc1 (stereo unspecified)	·	·	2.8	·	·	·
COc1cc(SC)ccc1C(=O)N1CCN(c2ccccc2OC)CC1	10.8	-1.6	0.3	0.1	2.9	-0.9
O=C(COC(=O)c1ccc2c(=O)n3c(nc2c1)CCC3)Nc1ccc(OC(F)F)cc1	0.3	-5.2	3.3	4.8	-2.1	0.4
Cc1ccccc1NC(=O)CN1C(=O)COc2ccc(S(=O)(=O)N3CCCC3)cc21	-0.2	-1.3	0.0	-5.2	13.8*	-0.1
CC1=[N+](C)N(c2ccccc2)C(=O)C1N=C/C=C/c1ccccc1 (stereo unspecified)	-1.0	-5.1	0.4	-6.5	3.1	70.5*
C/C(=N\NC(=O)c1cc(-c2ccccn2)nc2ccccc12)c1cccc([N+](=O)[O-])c1	-0.5	-5.8	7.0	6.5	-5.6	98.2*
Cc1nc2c(C)cccn2c1/C(O)=C1\C(=O)C(=O)N(CCN(C)C)C1c1ccccc1 (stereo unspecified)	-5.8	-3.0	-6.0	0.2	11.6*	-0.1
COc1ccc(/C=C/C(=O)Nc2cc(S(=O)(=O)N3CCOCC3)ccc2N2CCCC2)cc1OC	-3.6	1.0	2.7	-1.1	-8.9	0.5
COc1ccc(C(=O)/C=C/Nc2ccc(S(=O)(=O)Nc3cc(OC)nc(OC)n3)cc2)c(OC)c1	1.6	-16.2	-32.9	0.0	17.2*	-0.2
O=C(CCn1ccc2cc(S(=O)(=O)N3CCCC3)ccc21)NCCc1ccccc1	0.6	-4.1	3.8	-4.6	0.3	0.0
CN(CC(=O)NCc1ccc(F)cc1)S(=O)(=O)c1ccc(Br)s1	-24.0	-0.9	2.9	0.7	-10.3	3.1
O=C(CSc1ccccc1)Nc1ccccc1N1CCOCC1	-6.5	-0.4	3.6	5.7	-3.3	0.0
CCOC(=O)C1=C(CSc2nc(-c3ccccc3)ccc2C#N)OC(N)=C(C#N)C1c1ccccc1 (stereo unspecified)	-10.8	-4.9	-74.3	-0.3	198.1*	4.6
CCn1cc(C(=O)O)c(=O)c2cc(F)c(N3CCNCC3)cc21	-6.0	-1.7	4.3	9.3	70.7*	2.3
